# Test results taken from PubChem BioAssay (Tox21).
# Inconclusive results are not listed. Where a structure was tested more than once in an assay, its records may differ in their call. Active and inactive are the calls of the source. The call rests on the fitted dose curve; in most records, active means well fitted cell-killing curve with a large enough effect in the repeat runs; inconclusive means weak or mixed curves, or effect the other way; inactive means flat fitted curve, though single readings scatter.
# Experiment: qHTS assay to identify small molecule agonists of the TGF-beta/Smad signaling pathway - cell viability counter screen (AID 1346829); further: nearly all actives have a fitted effect of over 45% in size; on activity change, negative = cytotoxicity: top concentration of the series differs between compounds
# Conditions: SBE-bla HEK293T viability, CellTiter-Glo luminescence, 5 h; series mostly up to 76.8 µM; activity change, negative = cytotoxicity: at the top concentration
# Text: National Center for Advancing Translational Sciences [NCATS]
# NIH Chemical Genomics Center [NCGC]
# U.S. Environmental Protection Agency [EPA]
# National Institutes of Environmental Health Sciences [NIEHS]
# National Toxicology Program [NTP]
# U.S. Food and Drug Administration [FDA]
# Transforming growth factor beta (TGF-beta) superfamily consists of a large number of structurally related dimeric proteins that act as hormones or local mediators in regulating a wide range of biological functions. This superfamily includes TGF-betas themselves, the bone morphogenetic proteins (BMPs) and the activins. These ligands induce oligomerization of serine/threonine receptor kinases and phosphorylate the cytoplasmic signaling molecules of Smad protein family. CellSensor SBE-bla HEK 293T cell line (Life Technologies, Carlsbad, CA), responsive to TGF-beta was used to screen Tox21 10K compound library for identification of agonists/antagonists of the Smad signaling pathway. This cell line contains a beta-lactamase reporter gene under control of the Smad binding element (SBE) stably integrated into HEK 293T cells. Also cytotoxicity of the compounds was tested in parallel by measuring the cell viability using CellTiter-Glo assay system in the same wells.
# Tox21 Assay Protocol Summary:
# SBE-bla HEK 293T cells were dispensed at 4,000/well in 6 uL of assay medium into black wall/clear-bottom 1536-well plates using a Multidrop Combi (ThermoFisher Scientific, Waltham, MA) dispenser. After the assay plates were incubated at 37 C and 5% CO2 for an overnight, 23 nL of compounds dissolved in DMSO, positive controls or DMSO only was transferred to the assay plate by a Pintool station (Kalypsys, San Diego, CA). The assay plates were incubated at 37 C and 5% CO2 for 5 hr. One uL of LiveBLAzer B/G FRET substrate (Life Technologies) was added using a Flying Reagent Dispenser (FRD, Aurora Discovery, San Diego, CA) and the plates were incubated at room temperature for 2 hr. Fluorescence intensity (405 nm excitation, 460 nm and 530 nm emissions) was measured using an Envision plate reader (PerkinElmer, Shelton, CT). For cytotoxicity read, 4 uL of CellTiter-Glo reagent (Promega Corporation, Madison, WI) was added to each well of the assay plates using FRD. After 30min incubation at room temperature, the luminescence intensity was measured using ViewLux plate reader (PerkinElmer).
# On the % scale 0 is the no-effect control and ±100 the full control effect; potency means the concentration at half of the fitted maximal effect.
Compound,Potency,"activity change, negative = cytotoxicity"
CCN(CC)C(=S)S,inactive,–
NC(=O)C(Cl)Cl,–,1.28% (inactive)
CCC[CH2][Sn]([CH2]CCC)([CH2]CCC)[CH2]CCC,38.9 µM (active),–
CCCCCCC[CH2][Sn]([Cl])([Cl])[CH2]CCCCCCC,–,1.09% (inactive)
COC(=O)N(OC)c1ccccc1COc1ccn(-c2ccc(Cl)cc2)n1,–,-18.6% (inactive)
[Cl][Hg][c]1ccccc1,17.4 µM (active),–
O=[N+]([O-])C(Br)Br,–,5.63% (inactive)
Cc1ccc([N+](=O)[O-])[c]2c1[O][Hg]2,23.9 µM (active),–
N#CC(C#N)=NNc1cccc(Cl)c1,–,-15.8% (inactive)
C=C(C)C(=O)[O][Sn]([CH2]CCC)([CH2]CCC)[CH2]CCC,1.1 µM (active),–
COc1ccc(Cc2nccc3cc(OC)c(OC)cc23)cc1OC,–,-9.41% [at 35.3 µM] (inactive)
BrCCCBr,–,5.82% (inactive)
CCCN,–,17.5% (inactive)
CO/N=C(\C(=O)OC)c1ccccc1CO/N=C(\C)c1cccc(C(F)(F)F)c1,–,-28.7% (inactive)
CC(=O)[O-].CC(=O)[O-].[Co+2],–,2.16% (inactive)
c1ccc(N=NNc2ccccc2)cc1,inactive,–
CCOP(=O)(OCC)Oc1cc(C)nc(C(C)C)n1,–,2.04% (inactive)
Oc1cccc(Cl)c1Cl,–,1.45% (inactive)
N#Cc1ccc(N(CC(N)=O)CC(F)(F)F)cc1C(F)(F)F,–,0.382% (inactive)
Cc1c([N+](=O)[O-])cc2c(c1[N+](=O)[O-])C(C)(C)CC2(C)C,–,-13.3% (inactive)

Compound,Potency,"activity change, negative = cytotoxicity"
Cc1ccccc1OP(=O)(Oc1ccccc1C)Oc1ccccc1C,–,2.13% (inactive)
CCC[CH2][Sn]([CH2]CCC)([O]C(C)=O)[O]C(C)=O,–,-16.5% (inactive)
CC(C)c1c(CN(C)C(C)Cc2ccccc2)n(C)n(-c2ccccc2)c1=O (stereo not given),–,-1.81% [at 35.3 µM] (inactive)
CC(C)N(C(=O)SC/C(Cl)=C/Cl)C(C)C,–,3.62% (inactive)
CC[C@]1(O)CC[C@H]2[C@@H]3CCC4=CCCC[C@@H]4[C@H]3CC[C@@]21C,–,15.9% [at 35.3 µM] (inactive)
CCCCN(CCCC)C(=S)[S-].CCCCN(CCCC)C(=S)[S-].[Ni+2],–,-0.317% [at 35.3 µM] (inactive)
O=c1c2ccccc2c(=O)c2c1cc(Cl)c1[nH]c3c([nH]c12)c(Cl)cc1c(=O)c2ccccc2c(=O)c13,–,10.1% (inactive)
O=NN(CCO)CCO,–,0.778% (inactive)
CC(O)C(=O)[O][Hg][c]1ccccc1 (stereo not given),17.4 µM (active),–
CN1CCc2cc3c(cc2C1O)OCO3 (stereo not given),–,-2.26% (inactive)
CN(C)C(=S)SSC(=S)N(C)C,34.2 µM (active) and inactive,–
O.O.O.O.O.O.O=S(=O)([O-])[O-].[Ni+2],–,0.904% [at 35.3 µM] (inactive)
CCCCn1cc[n+](C)c1 (tested in a mixture with another compound),–,2.87% (inactive)
CC(Cl)CCl (stereo not given),–,0.0185% (inactive)
C[C@]12Cc3cn[nH]c3C[C@@H]1CC[C@@H]1[C@@H]2CC[C@@]2(C)[C@H]1CC[C@]2(C)O,–,1.15% [at 35.3 µM] (inactive)
CC(=O)[O-].CC(=O)[O-].CC(=O)[O-].[Sb+3],–,2.52% [at 2.72 µM] (inactive)
C=CCOC(=O)c1ccccc1N,–,-0.261% (inactive)
CCCCN(CCCC)C(=S)S,–,-7.53% (inactive)
CC1CN1 (stereo not given),–,4.89% (inactive)
Cc1cc(C2CC2)nc(Nc2ccccc2)n1,–,-2.73% (inactive)
